A selection: hits, their analogues and other compounds. The true share with any hit is near 8.1%.
KB-V1 MDR tox: qHTS assay for MDR1-selective chemotherapeutics: Primary screen using the drug-selected MDR subline cells KB-V1 | Potency, µM (top dose mostly 46.1 µM), usual class: cytotoxic | KB-V1 MDR cells viability, CellTiter-Glo, 72 h | AID 1347076, 2019 | 400,000 tested, 3.4% active; also: nearly all actives have a fitted effect of over 60% in size
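Readout: CellTiter-Glo luminescence, 10 min after addition. Cells: KB-V1 MDR subline, 72 h at 37 degrees C with compound. Analysis: corrected, normalized data fitted to concentration-effect curves.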
KB-3-1 cytotox: qHTS assay for MDR1-selective chemotherapeutics: Primary screen using the parental adenocarcinoma cell KB-3-1 | KB-3-1 viability, CellTiter-Glo ATP luminescence, 72 h | Potency, µM (series often up to 46.1 µM), most hits filed as cytotoxic | 400,000 tested, 1.4% active; also: nearly all actives have a fitted effect of over 60% in size
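Cells are dispensed, compounds pinned in, plates held at 37 °C for 72 h, then CellTiter-Glo is added and luminescence read after 10 minutes. Cell line: parental KB-3-1 in phenol-red-free DMEM, 10% FBS.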
SW480 rerep: A quantitative high throughput screen for small molecules that induce DNA re-replication in SW480 colon adenocarcinoma cells. SW480 DNA re-replication, Hoechst DNA content imaging, 48 h. Potency, µM (titrated, usually from 46.1 µM), actives largely listed as activators. 340,000 tested, 1.8% active. AID 624297, 2012; also: nearly all actives have a fitted effect of over 55% in size
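SW480 cells exposed to compounds for 48 hr at 37 C, 5% CO2, then Hoechst-stained 40 min. Nuclear DNA content imaged by fluorescence scanning (405 nm excitation, 500-530 nm emission); re-replication scored as increased high-intensity nuclei.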
MCF10A rereplic: A quantitative high throughput screen for small molecules that induce DNA re-replication in MCF 10a normal breast cells; MCF 10A DNA re-replication, Hoechst nuclear intensity, 48 h; Potency, µM (highest dose often 46.1 µM), usual class: activators; 350,000 tested, 2.9% active; AID 624296, 2012; also: nearly all actives have a fitted effect of over 50% in size
ELG1 repair inh: qHTS screen for small molecules that inhibit ELG1-dependent DNA repair in human embryonic kidney (HEK293T) cells expressing luciferase-tagged ELG1. HEK293T ELG1-luciferase reporter, luminescence, 16 h; DNA damage induced by 5-fluorouridine. Potency, µM (highest dose often 46.1 µM), actives largely listed as inhibitors. AID 504467, 2011. 330,000 tested, 2.3% active; also: nearly all actives have a fitted effect of over 55% in size
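5-Fluorouridine DNA damage + compound/DMSO, 2,000 cells/well, 16 h, 37 °C/5% CO2. ONE-Glo, 30 min RT, luminescence. Readout = decrease in reporter signal.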
ELG1 FLuc counter: qHTS screen for small molecules that inhibit ELG1-dependent DNA repair: Hit Confirmation in Cell-Based Luciferin Assay. shares compounds with ELG1 repair inh. cell-free firefly luciferase luminescence counter-screen, ViewLux. Potency, µM (series often up to 46.1 µM), actives largely listed as inhibitors. 350 tested, 3% active. AID 624247, 2012
ELG1-Luc inh: HTS assay for small molecules that inhibit ELG1-dependent DNA repair in human embryonic kidney (HEK293T) cells expressing luciferase-tagged ELG1: Hit Confirmation; shares compounds with ELG1 repair inh; HEK293T ELG1-luciferase levels, luminescence; cells co-treated with 5-fluorouridine; Potency, µM (series often up to 46.1 µM), hits mostly inhibitors; 670 tested, 68% active; AID 624248, 2012; also: nearly all actives have a fitted effect of over 55% in size
Target sequence (Q96QE3 whole entry, looked up): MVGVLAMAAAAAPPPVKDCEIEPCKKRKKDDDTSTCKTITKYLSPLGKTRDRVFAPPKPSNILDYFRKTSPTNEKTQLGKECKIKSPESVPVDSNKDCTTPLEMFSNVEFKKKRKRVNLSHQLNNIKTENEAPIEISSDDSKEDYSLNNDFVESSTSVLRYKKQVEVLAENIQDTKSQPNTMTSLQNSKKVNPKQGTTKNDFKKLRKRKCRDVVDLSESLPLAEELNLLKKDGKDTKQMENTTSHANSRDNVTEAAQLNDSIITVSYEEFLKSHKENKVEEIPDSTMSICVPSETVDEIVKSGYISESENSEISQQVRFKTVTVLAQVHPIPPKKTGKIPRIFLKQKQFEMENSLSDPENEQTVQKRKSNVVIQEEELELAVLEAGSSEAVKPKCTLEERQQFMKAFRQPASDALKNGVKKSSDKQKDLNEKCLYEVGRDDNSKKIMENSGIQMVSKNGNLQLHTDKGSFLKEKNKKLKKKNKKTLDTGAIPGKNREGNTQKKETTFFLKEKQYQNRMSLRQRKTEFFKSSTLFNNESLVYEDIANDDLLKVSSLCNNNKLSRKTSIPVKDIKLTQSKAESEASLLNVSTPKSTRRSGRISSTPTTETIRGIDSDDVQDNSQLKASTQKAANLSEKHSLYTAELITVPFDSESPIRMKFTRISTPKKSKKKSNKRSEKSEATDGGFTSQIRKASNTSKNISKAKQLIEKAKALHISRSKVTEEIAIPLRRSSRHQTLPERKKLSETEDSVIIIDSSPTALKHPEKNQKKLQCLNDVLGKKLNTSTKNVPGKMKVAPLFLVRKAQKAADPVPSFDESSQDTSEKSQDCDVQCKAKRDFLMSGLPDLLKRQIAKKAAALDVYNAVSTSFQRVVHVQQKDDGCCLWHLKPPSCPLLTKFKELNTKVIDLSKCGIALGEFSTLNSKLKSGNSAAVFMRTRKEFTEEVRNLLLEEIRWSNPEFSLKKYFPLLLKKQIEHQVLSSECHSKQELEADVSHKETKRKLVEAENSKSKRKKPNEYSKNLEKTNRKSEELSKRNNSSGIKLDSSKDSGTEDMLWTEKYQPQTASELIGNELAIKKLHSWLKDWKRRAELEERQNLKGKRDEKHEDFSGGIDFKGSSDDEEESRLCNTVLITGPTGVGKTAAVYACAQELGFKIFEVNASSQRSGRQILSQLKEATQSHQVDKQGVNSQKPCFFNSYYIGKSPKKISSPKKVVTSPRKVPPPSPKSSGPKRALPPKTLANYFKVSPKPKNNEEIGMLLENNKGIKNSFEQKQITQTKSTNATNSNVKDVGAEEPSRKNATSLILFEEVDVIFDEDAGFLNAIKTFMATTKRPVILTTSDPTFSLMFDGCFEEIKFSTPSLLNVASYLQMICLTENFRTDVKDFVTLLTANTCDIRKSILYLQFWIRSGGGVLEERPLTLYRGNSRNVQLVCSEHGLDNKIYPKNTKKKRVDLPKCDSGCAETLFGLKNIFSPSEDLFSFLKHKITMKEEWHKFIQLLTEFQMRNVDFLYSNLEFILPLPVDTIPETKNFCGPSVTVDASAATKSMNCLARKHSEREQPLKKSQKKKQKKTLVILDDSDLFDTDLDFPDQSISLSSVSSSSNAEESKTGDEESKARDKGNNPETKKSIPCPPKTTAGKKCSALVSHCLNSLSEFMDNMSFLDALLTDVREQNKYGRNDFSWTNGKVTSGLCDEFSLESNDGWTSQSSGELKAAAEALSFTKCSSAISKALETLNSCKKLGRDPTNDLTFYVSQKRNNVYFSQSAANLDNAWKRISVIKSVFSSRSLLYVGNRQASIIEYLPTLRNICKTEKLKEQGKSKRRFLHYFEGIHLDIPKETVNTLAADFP
ELG1 MMS Luc: confirmation of human ELG1 repair inhibitors, MMS stimulated. Potency, µM (highest dose often 46.1 µM), most hits filed as inhibitors. shares compounds with ELG1 repair inh. 670 tested, 53% active. HEK293T luciferase-tagged ELG1 level, MMS stimulated; also: nearly all actives have a fitted effect of over 60% in size
ELG1 5-FU: qHTS screen for small molecules that inhibit ELG1-dependent DNA repair: Hit Confirmation with 5FU Viability. AID 624250, 2012. Potency, µM (top dose mostly 46.1 µM), most hits filed as cytotoxic. 670 tested, under 10 active. shares compounds with ELG1 repair inh. cell viability with 5-FU, ELG1-dependent repair;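 also: ELG1-luc HEK293T cells cotreated with 5-fluorouridine at 10 µM final; viability measured 16 h after compound addition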
ELG1 MMS cell: qHTS screen for small molecules that inhibit ELG1-dependent DNA repair: Hit Confirmation with MMS Viability; 670 tested, 33% active; shares compounds with ELG1 repair inh; Potency, µM (doses to about 46.1 µM), hits mostly cytotoxic; Cell viability with MMS, ELG1-dependent DNA repair; AID 624251, 2012;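 also: ELG1-luc HEK293T cells co-treated with 10 µM MMS; viability read 16 h after compound addition; nearly all actives have a fitted effect of over 60% in size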
ELG1 unstim viab: qHTS screen for small molecules that inhibit ELG1-dependent DNA repair: Hit Confirmation with Unstimulated Viability Assay | 900 tested, 8% active | Potency, µM (top dose mostly 45.9 µM), hits mostly cytotoxic | cell viability counter-screen, unstimulated, luminescence | shares compounds with ELG1 repair inh | AID 624252, 2012;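 also: compound exposure lasted 16 hours before reading; nearly all actives have a fitted effect of over 55% in size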
FLuc enzyme: qHTS screen for small molecules that inhibit ELG1-dependent DNA repair: Hit Confirmation in Biochemical Luciferin Assay; shares compounds with ELG1 repair inh; purified firefly luciferase, luminescence counter-screen; Potency, µM (highest dose often 57.5 µM), most hits filed as inhibitors; 350 tested, 10% active; AID 624253, 2012
Numbers stand for hits; n = inactive; u = inconclusive; x = no result given; ! = a repeat was not active; [ ] = dose if it differs, or a comment. Calls follow the shape of the dose curve; as a rule, active = well fitted curve in the direction sought with a large enough effect; inconclusive = small, poorly fitted or top-dose-only effect, or another doubt; inactive = no such curve, though single readings can be large; an effect the other way counts as inactive or inconclusive.

SMILES	KB-V1 MDR tox	KB-3-1 cytotox	SW480 rerep	MCF10A rereplic	ELG1 repair inh	ELG1 FLuc counter	ELG1 unstim viab	FLuc enzyme	others
CC1=C(C(=O)OCc2ccc3c(c2)OCO3)C(c2ccc(F)cc2)NC(=O)N1 (configuration not stated)	8.2µM	14.6µM	n	n	1.3µM	u	u	n	ELG1-Luc inh=0.889µM;ELG1 MMS Luc=4.45µM;ELG1 5-FU=n;ELG1 MMS cell=u
CC(=O)c1c(C)nc(-c2ccccc2)nc1NC(=O)C(C)C	n	n	n[9.22 µM]	n	n	x	x	x
CCN(CC)S(=O)(=O)c1cccc(C(=O)Nc2ccc(S(=O)(=O)NC3=NCCCCC3)cc2)c1	n	n	n	n	u	x	x	x
CC(C)n1cnc2c(NCc3ccccc3)cc(Cc3ccc(F)cc3)cc21	n	n	n	n	n	x	x	x
C#Cc1ccc([C@H]2C=C(C(=O)N3CCN(Cc4ccc5c(c4)OCO5)CC3)O[C@@H](OCc3ccc(CO)cc3)C2)cc1	n	n	u	25.9µM	1.64µM	n	n	n	ELG1-Luc inh=5.61µM;ELG1 MMS Luc=u;ELG1 5-FU=u;ELG1 MMS cell=u
Oc1ccc(Cl)cc1C1=NNC(c2cc(Br)cc3c2OCOC3)C1 (configuration not stated)	n	u	n	n	u	x	x	x
CCc1ccccc1N(C)C(=O)c1nn(-c2ccc(OC)cc2)c(=O)c2c1c1ccccc1n2C	n	n	x	x	x	x	x	x
COc1cc(NC(=O)CNC(=O)Cn2c(C)cc3ccccc3c2=O)cc(OC)c1OC	n	n	n	n	n	x	x	x
COc1ccccc1NC(=O)C1CCCN(c2ncnc3c2nc2n3CCCCC2)C1 (configuration not stated)	u	n	n	n	21µM	x	x	x
COc1cc2c(cc1OC)CN(C(=O)c1nn(Cc3ccccc3)c(=O)c3ccccc13)CC2	n	n	n	n	2.6µM	x	u	x	ELG1-Luc inh=1.1µM;ELG1 MMS Luc=u;ELG1 5-FU=u;ELG1 MMS cell=u
O=C(Nc1ccc(F)cc1)N(Cc1cccs1)Cc1cc2cc3c(cc2[nH]c1=O)OCO3	u	n	n	u	18.4µM	u	u	n	ELG1-Luc inh=8.89µM;ELG1 MMS Luc=28.1µM;ELG1 5-FU=n;ELG1 MMS cell=u
O=c1[nH]c(=O)n([C@@H]2O[C@H](CO)[C@@H](O)[C@H]2O)cc1F	u	u	x	x	x	x	u	x
N#Cc1ccc(CSc2nnc(COc3ccccc3)n2-c2ccccc2)cc1	u	n	n	n	u	x	x	x
Cc1[nH]nc2ncc(C(=O)c3ccccc3O)cc12	n	n	n	n	2.51µM	x	n	x	ELG1-Luc inh=3.53µM;ELG1 MMS Luc=9.96µM;ELG1 5-FU=u;ELG1 MMS cell=u
O=C(N[C@H]1/C=C\[C@@H](O)CCCC1)OCc1ccccc1	n	n	n	n	u	x	n	x
Cc1ccc(Cn2ncc3c(N4CCN(CCc5ccccc5)CC4)ncnc32)cc1	u	n	n	n	3.7µM	x	u	x	ELG1-Luc inh=u;ELG1 MMS Luc=3.5µM;ELG1 5-FU=n;ELG1 MMS cell=4µM
CCn1c(SCC(=O)Nc2nc3c(s2)CCCC3)nnc1-c1ccccc1	n	n	n	u	u	x	x	x
CCCCc1nc2ccc(S(=O)(=O)O)cc2[nH]1	n	n	n	n	n	x	x	x
CN(C(=O)c1ccc(NC(=O)C2CCCN(C(=O)OC(C)(C)C)C2)cc1)C1CCC1 (configuration not stated)	n	n	u	n	u	x	x	x
Cc1ccc2nc(-c3ccc(C)c(NC(=O)COc4ccc(Br)cc4)c3)oc2c1	n	u	x	x	x	n	n	u
O=C(OCC(=O)c1ccc[nH]1)c1ccccc1	n	n	n	n	u	x	x	x
O=C(c1ccco1)N1CCC(c2nc(-c3ccc(F)cc3)no2)CC1	n	n	n	n	u	x	x	x
CCc1ccc(NC(=O)CCS(=O)(=O)c2ccc3c(c2)oc(=O)n3C)cc1	n	n	x	x	x	x	x	x
Cc1cccc(NC(=O)c2sc3nc4n(c(=O)c3c2C)N=C(c2ccc(F)cc2)CS4)c1C	n	n	x	x	x	x	x	x
COc1ccc(NC(NC(=O)c2ccc(OC)cc2)C(Cl)(Cl)Cl)cc1 (configuration not stated)	u	n	n	n	n	x	x	x
SMILES	KB-V1 MDR tox	KB-3-1 cytotox	SW480 rerep	MCF10A rereplic	ELG1 repair inh	ELG1 FLuc counter	ELG1 unstim viab	FLuc enzyme	others
CCCNc1c(NC(=O)c2ccc3c(c2)OCO3)c(=O)oc2ccccc12	n	n	n	n	n	x	x	x
CCOc1ccccc1NC(=O)c1ccc2c(c1)CCCN2S(C)(=O)=O	n	n	x	x	x	x	x	x
CCc1nc2ccc(C(=O)N3CCN(S(=O)(=O)CC)CC3)cn2c1N(C)C(=O)c1cccc(OC)c1	n	n	x	x	x	x	x	x
O=C1NC(Cc2ccccc2)C(=O)N1Cc1ccccc1 (configuration not stated)	n	n	n	n	x	x	x	x
CC(C)C[C@H]1CN=C(Nc2ccccc2)N1CC1CCCCCC1	n	n	n	n	n	x	x	x
CCn1c(CSc2nnc(-c3ccc4c(c3)OCO4)o2)nc2cc(S(=O)(=O)N(C)C)ccc21	u	n	n	n	14.6µM	x	x	x
COc1ccc(OC)c(NC(=O)c2ccc3c(=O)n(CCc4ccccc4)c(=S)[nH]c3c2)c1	u	n	n	n	1.5µM	x	u	x	ELG1-Luc inh=u;ELG1 MMS Luc=0.56µM;ELG1 5-FU=n;ELG1 MMS cell=0.63µM
